Test results: PubChem BioAssay (NCATS)
Inconclusive results are not listed. Entries that show only a call come without a potency. Unmarked numbers belong to inactive results. Active and inactive are the calls of the source. Calls come from the whole dose curve; as a rule, active = well fitted curve in the direction sought with a large enough effect; inconclusive = small, poorly fitted or top-dose-only effect, or another doubt; inactive = no such curve, though single readings can be large; an effect the other way counts as inactive or inconclusive.

Key:
[1] = molecular target: Rap guanine nucleotide exchange factor 3 (Homo sapiens) (UniProt O95398); experiment: Confirmatory qHTS for agonist of cAMP-regulated guanine nucleotide exchange factor 3 (EPAC1) (AID 1645881); details: EPAC1 Rap1B BODIPY-GDP exchange fluorescence; series mostly up to 154 µM;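 note: EPAC1 catalysed release of BODIPY-GDP from Rap1B seen as fluorescence loss; nearly all actives have a fitted effect of over 75% in size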
[2] = molecular target: Rap guanine nucleotide exchange factor 4 (Homo sapiens) (UniProt Q8WZA2); experiment: Confirmatory qHTS for agonist of cAMP-regulated guanine nucleotide exchange factor 4 (EPAC2) (AID 1645884); details: EPAC2 GEF activity, Rap1B-BODIPY-GDP fluorescence; series mostly up to 154 µM;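 note: nucleotide exchange releases bodipy-GDP from Rap1 and this lowers its fluorescence; nearly all actives have a fitted effect of over 65% in size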
[3] = molecular target: Rap guanine nucleotide exchange factor 4 (Homo sapiens) (UniProt Q8WZA2); experiment: Confirmatory qHTS for antagonist of cAMP-regulated guanine nucleotide exchange factor 4 (EPAC2) (AID 1645885); details: EPAC2 Rap1B-BODIPY-GDP exchange fluorescence, biochemical; series mostly up to 12.7 µM; note: nearly all actives have a fitted effect of over 25% in size; note: potency is the fitted concentration of half-maximal effect
[4] = molecular target: Rap guanine nucleotide exchange factor 3 (Homo sapiens) (UniProt O95398); experiment: Counterscreen qHTS for antagonist of cAMP-regulated guanine nucleotide exchange factor 3 (EPAC1) (AID 1645888); details: Rap1B-BODIPY-GDP nucleotide exchange, fluorescence; series mostly up to 154 µM;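 note: fluorescence loss as bound BODIPY-GDP is released from Rap1B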
Summary of the method: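 Rap1B–BODIPY-GDP (250 nM) with 50 uM GDP; compounds pin-transferred to 9.74 nM–152 uM final (activator) or from 7.32 nM upwards (inhibitor). Fluorescence Ex/Em 480/540 nm read at 5 and 30 min, then after adding cAMP or buffer, at room temperature.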

Chain of Rap guanine nucleotide exchange factor 3 (Homo sapiens) (O95398 whole entry, looked up): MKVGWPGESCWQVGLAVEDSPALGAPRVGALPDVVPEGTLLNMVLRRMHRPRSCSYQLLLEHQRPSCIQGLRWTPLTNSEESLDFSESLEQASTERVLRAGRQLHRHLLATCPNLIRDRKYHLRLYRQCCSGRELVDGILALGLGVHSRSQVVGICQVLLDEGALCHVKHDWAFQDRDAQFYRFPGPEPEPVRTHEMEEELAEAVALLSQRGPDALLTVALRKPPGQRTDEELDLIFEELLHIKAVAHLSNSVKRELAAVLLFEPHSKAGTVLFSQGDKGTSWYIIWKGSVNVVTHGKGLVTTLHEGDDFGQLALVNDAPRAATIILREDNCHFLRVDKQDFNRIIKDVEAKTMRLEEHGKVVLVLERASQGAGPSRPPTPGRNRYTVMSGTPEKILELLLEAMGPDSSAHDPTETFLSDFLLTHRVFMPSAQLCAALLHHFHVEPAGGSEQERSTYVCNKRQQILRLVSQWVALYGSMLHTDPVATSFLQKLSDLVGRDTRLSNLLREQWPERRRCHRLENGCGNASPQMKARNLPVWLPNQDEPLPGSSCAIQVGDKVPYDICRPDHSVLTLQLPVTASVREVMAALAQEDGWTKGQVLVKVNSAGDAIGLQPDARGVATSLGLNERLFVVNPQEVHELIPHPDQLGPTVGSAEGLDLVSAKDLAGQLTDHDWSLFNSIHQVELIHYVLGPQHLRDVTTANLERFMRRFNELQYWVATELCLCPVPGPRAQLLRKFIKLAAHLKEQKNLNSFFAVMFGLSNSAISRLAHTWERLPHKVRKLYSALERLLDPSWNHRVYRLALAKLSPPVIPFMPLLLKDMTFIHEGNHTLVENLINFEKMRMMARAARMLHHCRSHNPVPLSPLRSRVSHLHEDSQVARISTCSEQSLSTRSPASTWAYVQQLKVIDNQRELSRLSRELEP
Chain of Rap guanine nucleotide exchange factor 4 (Homo sapiens) (Q8WZA2 whole entry, looked up): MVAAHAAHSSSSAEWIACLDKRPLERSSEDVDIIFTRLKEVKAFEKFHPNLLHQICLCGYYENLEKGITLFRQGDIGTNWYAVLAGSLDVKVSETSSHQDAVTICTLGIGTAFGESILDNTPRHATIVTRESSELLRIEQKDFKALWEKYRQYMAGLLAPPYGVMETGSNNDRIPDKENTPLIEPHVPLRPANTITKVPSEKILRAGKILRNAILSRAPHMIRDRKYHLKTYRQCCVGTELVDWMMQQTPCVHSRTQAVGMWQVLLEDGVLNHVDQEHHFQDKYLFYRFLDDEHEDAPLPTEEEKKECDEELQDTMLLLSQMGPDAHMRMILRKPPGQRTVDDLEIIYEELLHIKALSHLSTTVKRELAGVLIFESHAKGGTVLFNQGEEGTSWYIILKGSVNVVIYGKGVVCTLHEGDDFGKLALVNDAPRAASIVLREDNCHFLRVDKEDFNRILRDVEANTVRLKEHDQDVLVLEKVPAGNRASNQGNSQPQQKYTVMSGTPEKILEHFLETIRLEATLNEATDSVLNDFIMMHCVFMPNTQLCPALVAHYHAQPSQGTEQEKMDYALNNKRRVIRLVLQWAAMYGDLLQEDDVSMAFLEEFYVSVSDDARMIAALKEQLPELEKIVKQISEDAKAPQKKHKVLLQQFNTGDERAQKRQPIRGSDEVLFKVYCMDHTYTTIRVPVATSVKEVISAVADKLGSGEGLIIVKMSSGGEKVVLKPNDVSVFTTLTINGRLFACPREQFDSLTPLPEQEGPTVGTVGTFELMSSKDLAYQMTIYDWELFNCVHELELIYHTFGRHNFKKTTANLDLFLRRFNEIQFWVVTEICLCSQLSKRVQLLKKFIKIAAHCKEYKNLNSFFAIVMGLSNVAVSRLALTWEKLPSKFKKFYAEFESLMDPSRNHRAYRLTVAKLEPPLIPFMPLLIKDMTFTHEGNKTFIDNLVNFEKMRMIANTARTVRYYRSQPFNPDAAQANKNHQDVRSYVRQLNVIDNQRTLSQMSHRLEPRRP

Compound | Potency [1] | Potency [2] | Potency [3] | Potency [4] | outcome [3] | activation [2] | activity change, negative = inhibition [4]
COC(=O)Cn1c(CN2CCc3ccccc3C2)nc2c1c(=O)n(C)c(=O)n2C | inactive | inactive | inactive | inactive | – | – | –
CCOc1cc(-c2ccc(OC(=O)c3ccccc3)c(OC)c2)cc(=O)c2c(C)oc(C)c12 | inactive | inactive | – | inactive | inactive [at 12.7 µM] | – | –
COc1ccc(C(=O)CSc2nnc(-c3ccco3)c(-c3ccco3)n2)cc1 | inactive | inactive | inactive | inactive | – | – | –
O=C1CS(=O)(=O)N(Cc2cccc(F)c2)c2ccc(Br)cc21 | inactive | inactive | inactive | inactive | – | – | –
CCOc1ccc(C(=O)N2CC(=O)Nc3ccc(C)cc3C2c2ccc(F)cc2)cc1OCC (stereo not given) | inactive | inactive | – | inactive | inactive [at 12.7 µM] | – | –
O=S(=O)(c1ccc2c(c1)C(O)c1ccccc1CC2)C(F)(F)F (stereo not given) | inactive | inactive | inactive | inactive | – | – | –
COc1cccc(C(=O)Nc2ccc(NC(=O)c3ccco3)c(Cl)c2)c1 | inactive | – | inactive | – | – | 0% [at 17.1 µM, percent relative to cAMP agonist control] | -46.5% [at 30.8 µM]
COc1cc(-c2cc(OC)c3c(C)oc(C)c3c(=O)c2)ccc1OC(=O)c1ccccc1F | inactive | inactive | – | inactive | inactive [at 12.7 µM] | – | –
Clc1ccc(C(c2ccccc2)c2c[nH]c3ccccc23)s1 (stereo not given) | inactive | inactive | inactive | inactive | – | – | –
CSc1ccccc1C(=O)N(C)C(c1ccccc1)c1ccccc1 | inactive | inactive | 26.9 µM (active) | inactive | – | – | –
CC(=O)Nc1ccc(N(C(=O)Cn2nnc3ccccc32)C(C(=O)NC2CCCC2)c2ccc(O)c(O)c2)cc1 (stereo not given) | inactive | inactive | 95.3 µM (active) | inactive | – | – | –
COc1ccc(-n2c(C)cc(/C=C3\SC(=O)NC3=O)c2C)cc1 | inactive | inactive | inactive | inactive | – | – | –
CCc1nc2c(OCc3ccc(OC(F)F)cc3)cccn2c1N(C)C(=O)c1cccs1 | inactive | inactive | inactive | inactive | – | – | –
O=c1c([N+](=O)[O-])cn(Cc2ccccc2)c(=O)n1Cc1ccccc1 | inactive | – | inactive | – | – | 6.36% [at 17.1 µM, percent relative to cAMP agonist control] | -12.8% [at 30.8 µM]
O=C(CN1C(=O)/C(=C2/SC(=S)N(CCS(=O)(=O)O)C2=O)c2ccccc21)Nc1cccc(C(F)(F)F)c1 | inactive | – | inactive | – | – | 2.25% [at 17.1 µM, percent relative to cAMP agonist control] | -24.5% [at 30.8 µM]
COCOCCn1cc(CN2CCS(=O)(=O)N(Cc3ccc(-c4ccccc4)cc3)C(CC(C)C)C2=O)nn1 (stereo not given) | inactive | – | 3.01 µM (active) | – | – | 4.12% [at 17.1 µM, percent relative to cAMP agonist control] | -6.67% [at 30.8 µM]
Cc1ccc2[nH]cc(C(c3ccccc3)c3ccc(Cl)s3)c2c1 (stereo not given) | inactive | inactive | inactive | inactive | – | – | –
CCC(C)Cn1c(O)cc2nn(-c3nc4ccccc4s3)c(=O)c-2c1C (stereo not given) | inactive | – | inactive | – | – | -0.693% [at 17.1 µM, percent relative to cAMP agonist control] | -16.7% [at 30.8 µM]
CCOc1cc(CNc2ccc(O)cc2)cc(Cl)c1OCc1ccccc1 | inactive | inactive | inactive | inactive | – | – | –
COc1ccc(C(=O)N(Cc2ccco2)Cc2ccc(C)o2)cc1 | inactive | inactive | inactive | inactive | – | – | –
COc1cc(/C=C2/SC(=S)N(CC(=O)O)C2=O)ccc1OC(=O)c1cccs1 | inactive | inactive | inactive | inactive | – | – | –
Cc1ccc(Cl)cc1N1CCN(C(=O)c2ccc(C)c(-n3c(C)nc4cccnc43)c2)CC1 | inactive | inactive | – | inactive | inactive [at 12.7 µM] | – | –
O=C(NCCCN1CCOCC1)c1ccc2c(c1)N(Cc1cccc(Cl)c1)C(=O)c1ccccc1S2 | inactive | inactive | inactive | inactive | – | – | –
CC(C)CCn1c(Oc2ccccc2Cl)nc2c1c(=O)n(C)c(=O)n2C | inactive | inactive | inactive | inactive | – | – | –
OC(c1cc(F)cc(Cl)c1)c1ncc(-c2cccc(C(F)(F)F)c2)[nH]1 (stereo not given) | inactive | – | inactive | – | – | -1.66% [at 17.1 µM, percent relative to cAMP agonist control] | -12% [at 30.8 µM]
